For part of these data: Results with a measured potency or affinity are listed apart. Calls of active or inactive are those of the source.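 How the source made its calls, unless noted: active means primary screen inhibitor hit that blocks the TRPC4 channel at some tested dose, yielding a dose curve; inactive means the rest.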

Experiment [1] has as its system TRPC4 beta (transient receptor potential cation channel C4), mouse. Briefly: TRPC4 cation channel opening, retest – cell-based, Fluo4 calcium, HEK293 TRPC4beta/mu-opioid, duplicates, 10 µM, confirmation (AID 2426;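 active means fluorescence ratio normalized to control raised more than 50% in primary screen plus both repeat runs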;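 on activation: percent rise of integrated ratio over buffer wells lacking compound which define 0%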). Particulars: Fluo4 calcium fluorescence, at 10 µM; hits give high values.
The test system of experiment [2] is transient receptor potential cation channel C4 beta (TRPC4), mouse. Briefly: TRPC4 cation channel opening, second retest – cell-based, second round, Fluo4, HEK293 TRPC4beta/mu-opioid, 1 µM, confirmation (AID 2461;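 active means primary screen active and over 50% activation in each of two duplicate runs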;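 on activation: 0% = wells without test compound as baseline of integrated fluorescence ratio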). Particulars: Fluo4 calcium fluorescence, at 1 µM; hits give high values.
For experiment [3], the system named is TRPC4 (transient receptor potential cation channel C4 beta), mouse. The experiment can be described thus: potentiation of DAMGO EC20 TRPC4 response – cell-based, second round, Fluo-4, HEK293 TRPC4beta/mu-opioid, 1 µM, confirmation (AID 2554;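 active means primary screen hit whose fluorescence ratio, in both repeats, exceeds the weak agonist control mean by 3 SD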). The conditions noted are these: DAMGO EC20, Fluo-4 calcium flux, at 1 µM; hits give high values.
Experiment [4] deals with TRPC4 beta (transient receptor potential cation channel C4), mouse. The experiment can be described thus: potentiation of DAMGO EC20 TRPC4 response – cell-based, Fluo-4, HEK293 TRPC4beta/mu-opioid, confirmation (AID 2555;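 active means primary screen hit whose calcium fluorescence ratio, in both repeats, exceeds the weak agonist control mean by 3 SD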). Particulars: DAMGO EC20, Fluo-4 calcium flux, at 10 µM; hits give high values.
For experiment [5], the target named is Short transient receptor potential channel 4 (Mus musculus) (UniProt Q9QUQ5). The experiment can be described thus: blockers of DAMGO-evoked TRPC4 calcium flux – cell-based, Fluo4, HEK293 TRPC4beta/mu-opioid, confirmation (AID 2636;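 active means calcium signal cut by more than 3 SD below the full-agonist control yet still positive, in both repeats and the earlier primary screen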). The conditions noted are these: at 10 µM; hits give high values. A general note: Calcium flux is commonly read through the fluorescence of an indicator in the cells.
Sequence of Short transient receptor potential channel 4 (Mus musculus) (Q9QUQ5 whole entry, looked up): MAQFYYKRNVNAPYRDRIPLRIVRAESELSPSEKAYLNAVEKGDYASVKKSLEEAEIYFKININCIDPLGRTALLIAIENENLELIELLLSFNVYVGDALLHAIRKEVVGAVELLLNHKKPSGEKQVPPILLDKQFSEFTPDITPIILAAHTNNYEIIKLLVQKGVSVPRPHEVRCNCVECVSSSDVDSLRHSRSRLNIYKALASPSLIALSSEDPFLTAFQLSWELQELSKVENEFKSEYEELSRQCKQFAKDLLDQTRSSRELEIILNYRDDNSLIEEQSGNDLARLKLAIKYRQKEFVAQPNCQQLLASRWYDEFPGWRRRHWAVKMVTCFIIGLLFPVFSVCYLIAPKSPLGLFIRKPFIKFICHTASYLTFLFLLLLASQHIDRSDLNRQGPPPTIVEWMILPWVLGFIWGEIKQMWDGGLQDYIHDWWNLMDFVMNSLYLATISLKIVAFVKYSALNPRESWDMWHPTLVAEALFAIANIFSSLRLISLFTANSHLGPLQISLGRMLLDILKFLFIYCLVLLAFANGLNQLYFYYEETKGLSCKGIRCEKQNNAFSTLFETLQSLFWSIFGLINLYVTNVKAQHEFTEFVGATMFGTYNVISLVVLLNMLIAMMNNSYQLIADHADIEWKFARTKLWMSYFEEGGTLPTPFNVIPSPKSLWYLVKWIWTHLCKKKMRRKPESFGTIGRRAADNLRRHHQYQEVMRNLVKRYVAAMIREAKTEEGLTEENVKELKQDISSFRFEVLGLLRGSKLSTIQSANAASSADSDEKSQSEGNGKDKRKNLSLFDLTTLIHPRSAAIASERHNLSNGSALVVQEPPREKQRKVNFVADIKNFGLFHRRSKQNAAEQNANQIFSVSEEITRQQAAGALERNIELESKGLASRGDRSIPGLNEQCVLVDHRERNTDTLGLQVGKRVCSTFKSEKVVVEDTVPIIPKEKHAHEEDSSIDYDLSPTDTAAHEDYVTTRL

The target is the same in experiment [6]. The experiment can be described thus: blockers of DAMGO-evoked TRPC4 calcium flux – cell-based, second round, Fluo4, HEK293 TRPC4beta/mu-opioid, 1 µM, confirmation (AID 2637;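 active means calcium signal ratio cut to more than 3 SD under the fully stimulated control mean yet still positive, in both repeats and the primary screen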). Particulars: at 1 µM; hits give high values.
The target is the same in experiment [7]. The experiment can be described thus: potentiation of DAMGO-evoked TRPC4 calcium signal – cell-based, HEK293 TRPC4/mu-opioid, Fluo-4 calcium, EC20 DAMGO, dose response (AID 434941;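 active means earlier screen potentiator hit that boosts the TRPC4 ion channel at some dose, with a dose response; inactive means no potentiation, no dose response, or not a prior hit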;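 further: calcium entry triggered by an EC20 dose of DAMGO at the co-expressed mu-opioid receptor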). The conditions noted are these: HEK293 TRPC4/mu-opioid cells, Fluo-4 calcium fluorescence; series mostly up to 20 µM.
Experiment [8] has the same target. The experiment can be described thus: block of DAMGO-driven TRPC4 calcium entry – cell-based, HEK293 TRPC4/mu-opioid, Fluo-4 calcium, dose response (AID 434942). The conditions noted are these: HEK293 TRPC4/mu-opioid cells, DAMGO-evoked Fluo-4 calcium ratio; series mostly up to 20 µM.
Experiment [9] deals with Short transient receptor potential channel 6 (Mus musculus) (UniProt Q61143). The experiment can be described thus: TRPC6 blockade by TRPC4 inhibitor hits – cell-based, HEK293, membrane potential dye, duplicate, selectivity assay for TRPC4 inhibitor project, confirmation (AID 434948;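 active means active in primary screen and both duplicates, each dropping signal beyond three positive-control SD with fluorescence still positive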). The conditions noted are these: HEK293 TRPC6, membrane potential dye fluorescence, at 10 µM, stimulated with maximal-effect acetylcholine; hits give high values.
Sequence of Short transient receptor potential channel 6 (Mus musculus) (Q61143 whole entry, looked up): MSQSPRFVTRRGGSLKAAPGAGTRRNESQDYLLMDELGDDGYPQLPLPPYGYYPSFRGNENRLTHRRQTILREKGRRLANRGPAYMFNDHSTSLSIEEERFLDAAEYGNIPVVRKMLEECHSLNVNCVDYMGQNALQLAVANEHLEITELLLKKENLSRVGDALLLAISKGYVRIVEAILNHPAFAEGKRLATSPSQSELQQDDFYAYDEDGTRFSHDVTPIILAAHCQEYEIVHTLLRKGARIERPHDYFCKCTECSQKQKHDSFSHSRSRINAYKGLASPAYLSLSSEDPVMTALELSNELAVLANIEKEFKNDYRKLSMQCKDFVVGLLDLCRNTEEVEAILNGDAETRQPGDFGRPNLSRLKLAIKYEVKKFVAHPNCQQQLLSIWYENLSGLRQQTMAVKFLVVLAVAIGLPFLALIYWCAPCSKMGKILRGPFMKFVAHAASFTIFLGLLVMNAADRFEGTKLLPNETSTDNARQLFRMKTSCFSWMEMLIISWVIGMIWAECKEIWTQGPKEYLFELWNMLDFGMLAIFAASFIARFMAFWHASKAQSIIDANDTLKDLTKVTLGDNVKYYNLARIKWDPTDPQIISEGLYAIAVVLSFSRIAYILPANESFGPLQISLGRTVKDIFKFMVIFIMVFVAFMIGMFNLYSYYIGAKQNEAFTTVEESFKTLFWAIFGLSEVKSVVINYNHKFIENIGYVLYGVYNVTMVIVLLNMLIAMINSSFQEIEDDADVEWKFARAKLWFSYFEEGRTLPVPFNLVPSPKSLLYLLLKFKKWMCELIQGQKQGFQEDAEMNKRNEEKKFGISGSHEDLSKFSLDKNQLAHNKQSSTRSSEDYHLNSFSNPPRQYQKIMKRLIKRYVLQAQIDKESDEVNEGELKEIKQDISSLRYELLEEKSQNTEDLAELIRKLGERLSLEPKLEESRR

Experiment [10] shares this target. The experiment can be described thus: TRPC6 opening by TRPC4 activator hits – cell-based, HEK293, membrane potential dye, duplicate, selectivity assay for TRPC4 activator project, confirmation (AID 434950;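 active means membrane potential signal rise above negative control mean plus 3 SD in both duplicates, also active in the earlier TRPC4 screen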;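 on activation: 0% = buffer only wells and 100% = acetylcholine maximal-effect wells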). Particulars: HEK293 TRPC6, membrane potential fluorescence, at 10 µM; activation: hits give high values; outcome: activation.
The target is the same in experiment [11]. The experiment can be described thus: positive modulators of mouse TRPC6 channel – HEK293 cells, membrane potential dye, duplicate, selectivity assay for TRPC4 potentiator project, confirmation (AID 434952;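 active means compound raising the membrane signal above positive-control mean plus 3 SD in both repeats, and a primary screen hit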). The conditions noted are these: HEK293 TRPC6, membrane potential dye fluorescence, at 10 µM, maximal acetylcholine added after compound; hits give high values.

The target of experiment [12] is Short transient receptor potential channel 4 (Mus musculus) (UniProt Q9QUQ5). The experiment can be described thus: calcium flux activators in TRPC4/5HT1a cells, counter-screen for TRPC4 activator project, cell-based, second counter screen, HEK293 TRPC4/5HT1a, Fluo-4 (AID 434977;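 active means calcium signal rise above buffer-control mean plus 5 SD in both duplicates, and also a hit in the primary screen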;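 on activation: plate controls were assay buffer for no effect and maximal serotonin response for full effect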). The conditions noted are these: Fluo-4 calcium flux, at 10 µM; hits give high values.
Experiment [13] in a line: serotonin-gated TRPC4 signal block – cell-based, second counter screen, HEK293 TRPC4/5HT1a, Fluo-4, counter-screen for TRPC4 inhibitor project, confirmation (AID 434978;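 active means primary screen active whose calcium signal fell more than 3 SD beyond the full-serotonin control mean in both duplicate plates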;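 further: serotonin given first at submaximal then at maximal dose after compound preincubation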). The conditions noted are these: Fluo-4 calcium flux, at 10 µM, serotonin added to trigger calcium flux; hits give high values. (In general: The purpose of a counterscreen is to sort out artefacts and off-target activity.)

Experiment [14] relates to TRPC4 (mouse), co-expressed with 5HT1a in HEK293. Briefly: enhancement of serotonin-evoked TRPC4 response – cell-based, second counter screen, HEK293 TRPC4/5HT1a, Fluo-4, counter-screen for TRPC4 potentiator project, confirmation (AID 434979;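 active means signal rise over 3 SD above mean of control wells given weak agonist, in both repeats and first screen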). The conditions noted are these: Fluo-4 calcium flux, at 10 µM, serotonin added at its EC20 dose; hits give high values.
The nature of experiment [15]: nonspecific calcium rise without TRPC4 – cell-based, HEK293 mu-opioid receptor line, counter-screen for TRPC4 activator project, confirmation (AID 449723;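 active means hit in primary screen, with calcium signal over 5 SD above buffer well mean in both duplicates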;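 further: counter screen cells carry the mu-opioid receptor alone and lack TRPC4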). Particulars: HEK293 mu-opioid cells, Fluo-4 calcium fluorescence, at 10 µM; hits give high values.
Experiment [16] can be described thus: nonspecific potentiation of DAMGO calcium response – cell-based, HEK293 mu-opioid receptor line, counter-screen for TRPC4 allosteric potentiator project, confirmation (AID 449724;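 active means calcium signal rise more than 3 SD above the low-dose agonist control mean, in both duplicate plates and the primary screen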;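 further: HEK293 cells carrying mu-opioid receptor only with no TRPC4 channel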). The conditions noted are these: HEK293 mu-opioid receptor cells, Fluo-4 calcium flux, at 10 µM, compound added before EC20 DAMGO stimulus; hits give high values.

As for `CN1CCCC(OC(=O)c2cc(Cl)cc(Cl)c2)C1` (stereo not given), the activation in [1] is 186% (active); in experiment [2], 112% (active); in [10], 38.5% (active); in experiment [12] it was 67.9% (active). Further, the outcome in [3], in experiment [4], in [5], in experiment [6], in experiment [7] and in [8] was inactive. The result in [9], in experiment [11], in experiment [13], in [14], in experiment [15] and in [16] was inactive.

Consider `CC(NCCC1(Cc2ccccc2Cl)CCOC(C)(C)C1)c1cccs1` (stereo not given), for which the activation in experiment [1] is 89% (active). For the same compound, the outcome in experiment [2], in experiment [3], in [4], in [5], in experiment [6] and in [7] was inactive. Also, the result in experiment [8], in experiment [9], in experiment [10], in experiment [11], in experiment [12] and in experiment [13] was inactive. The result in experiment [14], in experiment [15] and in experiment [16] was inactive.

Regarding `COc1ccccc1N1CCN(C(c2cccs2)C(C)NC(=O)c2cccs2)CC1` (stereo not given), the outcome in [1], in [2], in [3], in [4], in experiment [5] and in experiment [6] was inactive. In addition, the outcome in experiment [7], in experiment [8], in experiment [9], in experiment [11], in [12] and in experiment [13] was inactive. The result in experiment [14], in experiment [15] and in experiment [16] was inactive. In addition, the activation in experiment [10] was 23.5% (active).

As for `COc1cccc(C(=O)N(C)CC2CCN(CCc3cccc(C(F)(F)F)c3)CC2)c1`, the activation in experiment [1] was 93% (active); in experiment [2] it was 77% (active); in experiment [10], 62.5% (active). In addition, the outcome in experiment [3], in experiment [4], in experiment [5], in [6], in experiment [7] and in [8] was inactive. Besides, the result in experiment [9], in [11], in experiment [12], in [13], in [14] and in [15] was inactive. The result in experiment [16] was inactive.

As for `O=C(C1CCCN(Cc2ccccc2F)C1)N1CCc2ccccc2C1` (stereo not given), the activation was 96% (active) in experiment [1], 98% (active) in experiment [2], 56.5% (active) in experiment [10] and 40.5% (active) in [12]. In addition, the result in experiment [3], in [4], in [5], in experiment [6], in experiment [7] and in experiment [8] was inactive. Also, the compound was called inactive in [9], in experiment [11], in experiment [13], in experiment [14], in experiment [15] and in [16].

With `CN(C)CCCN(C(=O)c1ccc(S(=O)(=O)N2CCCc3ccccc32)cc1)c1nc2ccc(F)cc2s1`, the activation was 134% (active) in experiment [1] and 14.7% (active) in [15]. Moreover, the outcome in experiment [2], in experiment [3], in experiment [4], in experiment [5], in [6] and in [7] was inactive. For the same compound, the outcome in experiment [8], in experiment [9], in experiment [10], in experiment [11], in experiment [12] and in [13] was inactive. The outcome in experiment [14] and in experiment [16] was inactive.

For the compound `CCN(CCCNS(=O)(=O)c1cc(-c2cc(C)no2)ccc1C)Cc1ccccc1`, the activation in experiment [1] is 171% (active); in experiment [2], 96% (active); in experiment [10], 40.5% (active); in experiment [12], 68.6% (active). For the same compound, the result in experiment [3], in experiment [4], in experiment [5], in experiment [6], in experiment [7] and in [8] was inactive. For the same compound, the compound was classed as inactive in [9], in experiment [11], in [13], in experiment [14], in experiment [15] and in experiment [16].

As to `COc1cc(OC)c(CN2CCC(Cc3ccccc3)CC2)cc1Br`, the activation is 121% (active) in [1], 43.5% (active) in experiment [10] and 44.9% (active) in experiment [12]. In addition, the outcome in [2], in experiment [3], in experiment [4], in [5], in experiment [6] and in [7] was inactive. Moreover, the outcome in [8], in [9], in [11], in [13], in experiment [14] and in experiment [15] was inactive. Further, the outcome in experiment [16] was inactive.

As to `CCCc1c(O)nc(SCCN(CCC)CCC)[nH]c1=O`, the activation in experiment [1] is 96% (active); in [12], 12.4% (active). The result in experiment [2], in experiment [3], in experiment [4], in experiment [5], in experiment [6] and in [7] was inactive. The outcome in [8], in experiment [9], in experiment [10], in [11], in experiment [13] and in experiment [15] was inactive. Also, the outcome in [16] was inactive. Also, the potentiation in experiment [14] is 23.3% (active).

For `CCOc1ccccc1CN1CCNC(=O)C1CC(=O)NCCc1ccccn1` (stereo not given), the outcome in experiment [1], in [2], in [3], in [4], in experiment [5] and in experiment [6] was inactive. Also, the outcome in experiment [7], in experiment [8], in experiment [9], in experiment [11], in experiment [13] and in experiment [14] was inactive. Further, the outcome in [15] and in [16] was inactive. Also, the figures for the activation in experiment [10] and in experiment [12] were 23.5% (active) and 17.3% (active), respectively.

As for `CN1CCC(CNC(=O)Nc2ccccc2)(c2ccccc2)CC1`, the activation was 97% (active) in [1] and 52% (active) in experiment [2]. For the same compound, the outcome in experiment [3], in experiment [4], in [5], in experiment [6], in experiment [7] and in [8] was inactive. In addition, the outcome in experiment [9], in [10], in [11], in experiment [12], in experiment [13] and in experiment [14] was inactive. Also, the result in experiment [15] and in experiment [16] was inactive.

With `CCn1c(N)[n+](CC(=O)Nc2ccc(SC(F)F)cc2)c2ccccc21`, the activation in experiment [1] is 200% (active); in [12] it was 10.3% (active). The outcome in [2], in experiment [3], in experiment [4], in [5], in [6] and in [7] was inactive. For the same compound, the outcome in [8], in [9], in experiment [10], in [11], in [13] and in experiment [14] was inactive. Besides, the outcome in [15] and in [16] was inactive.

On to `Cc1cccc2cc(C(c3nnnn3Cc3ccccc3)N3CCN(C)CC3)c(=O)[nH]c12` (stereo not given), for which the activation was 118% (active) in [1] and 29% (active) in [10]. The outcome in experiment [2], in [3], in experiment [4], in experiment [5], in experiment [6] and in experiment [7] was inactive. Besides, the outcome in experiment [8], in experiment [9], in experiment [11], in experiment [12], in experiment [13] and in [14] was inactive. For the same compound, the outcome in experiment [15] and in experiment [16] was inactive.

As to `C#Cc1cccc(C(=O)NC2CCCN(C3Cc4ccccc4C3)C2)c1` (stereo not given), the activation was 191% (active) in [1], 94% (active) in experiment [2], 59% (active) in experiment [10] and 111% (active) in [12]. Further, the result in experiment [3], in experiment [4], in experiment [5], in experiment [6], in [7] and in [8] was inactive. Further, the compound was called inactive in [9], in experiment [11], in experiment [13], in [14], in experiment [15] and in experiment [16].

With `COc1ccc(C(CNC(=O)C(C)c2ccc3cc(OC)ccc3c2)N(C)C)cc1` (stereo not given), the activation in experiment [1] was 243% (active); in experiment [2], 98% (active); in experiment [10] it was 63% (active); in experiment [12], 8.72% (active). For the same compound, the result in experiment [3], in experiment [4], in experiment [5], in experiment [6], in experiment [7] and in [8] was inactive. The outcome in experiment [9], in experiment [11], in [13], in experiment [14], in experiment [15] and in experiment [16] was inactive.

Source of the values: PubChem BioAssay.
